Assay outcomes (PubChem)
D2 antagonist – antagonists of human D2 dopamine receptor; inhibition, % at 10 µM; P14416; actives 2% (n = 340,000); AID 485344; HEK293 TREx D2 cells, calcium flux, dopamine EC80; in the data active = inhibition above about 30%; inactive = below that, where a call was filed; note: 0% is about no effect
Target sequence (P14416 whole entry, looked up): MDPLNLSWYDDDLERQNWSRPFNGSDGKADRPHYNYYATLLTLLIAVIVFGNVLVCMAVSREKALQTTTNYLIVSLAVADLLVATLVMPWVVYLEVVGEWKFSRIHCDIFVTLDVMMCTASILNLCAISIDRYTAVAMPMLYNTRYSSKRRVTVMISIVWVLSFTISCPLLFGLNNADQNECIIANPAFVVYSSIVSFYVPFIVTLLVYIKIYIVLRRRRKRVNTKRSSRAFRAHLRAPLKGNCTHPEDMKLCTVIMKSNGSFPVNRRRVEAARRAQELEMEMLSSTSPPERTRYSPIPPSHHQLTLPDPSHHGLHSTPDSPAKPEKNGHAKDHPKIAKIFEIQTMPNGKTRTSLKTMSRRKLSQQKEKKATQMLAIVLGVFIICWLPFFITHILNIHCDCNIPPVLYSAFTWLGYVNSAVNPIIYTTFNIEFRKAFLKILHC
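Cells plated overnight at 30 C with tetracycline; no-wash calcium dye, 30–90 min RT; 10 s baseline; compound pinned; 180 s read; EC80 dopamine added; another 180 s read.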
LDHA block – inhibitors of human lactate dehydrogenase A | P00338 | purified LDHA, NADH/diaphorase-resazurin fluorescence; stronger effect = lower value | activity change, % (values are at about 110 or 230 µM) | actives 0.15% (n = 480,000); in the data active = activity change below about -30%; inconclusive = mostly about -25% to -30%;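 note: plate controls were DMSO wells for no effect and wells without enzyme for full effect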
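LDH5 2 nM; NADH 0.06 mM, pyruvate 0.2 mM; 200 mM Tris pH 7.4, EDTA, Tween-20; 5 min RT. Detection: diaphorase 0.133 mg/mL + resazurin 37 µM, fluorescence ex540/em590 at 0 and 20 min; normalized to enzyme-free and DMSO wells.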
D2 PAM-1 – D2 dopamine receptor (human) potentiation. potentiation, % at 10 µM. P14416. actives 0.34% (n = 340,000). HEK293 T-REx D2, calcium flux, EC20 dopamine potentiation;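 active = potentiation over 3 SD above the plate norm, cut at about 30% in these data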; note: 0% is about no effect
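Tetracycline-induced HEK293 T-REx cells force-coupled to calcium signalling expressed D2; compounds were pin-added after a 10 s baseline, read kinetically 180 s, then an EC20 dopamine challenge followed with a further 180 s calcium read.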
D2 PAM-2 – human D2 receptor positive allosteric modulation; DiscoveRx D2 beta-arrestin cells, luminescence, 90 min; 100% = 57 uM dopamine signal; AID 624464; P14416; actives 0.23% (n = 360,000); potentiation, % (no concentration beside the values); in the data active = potentiation above about 50%; inconclusive = mostly about 30% to 49%
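PathHunter beta-arrestin assay in DiscoveRx D2 cells. Compounds were added with an EC20 of dopamine (50 nM final) for 90 min at 37 deg C. Luminescence was read 1 h after detection reagent, with 57 uM dopamine as the EC100 control.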
D2 ag-1 – activates the human D2 dopamine receptor | DiscoveRx PathHunter D2 beta-arrestin, luminescence, 90 min; 100% = 57 uM dopamine signal | AID 624465 | activation, % (no concentration beside the values) | actives 0.084% (n = 360,000) | P14416; in the data active = activation above about 40%; inconclusive = between about 15% and that limit
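DiscoveRx PathHunter D2 beta-arrestin cells (2,100/well) attached overnight, then compound-stimulated 90 min at 37 C in HBSS/10 mM HEPES/0.1% Tween-20 buffer; beta-galactosidase complementation read by luminescence after 1 h at ambient temperature. Dopamine 57 uM final (EC100) as control.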
D2 ag-2 – D2 dopamine receptor (human) agonism; P14416; HEK293 T-REx D2 cells, calcium flux agonist mode; activation, % at 2 µM; actives 0.53% (n = 340,000); AID 485358;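 active = activation over 3 SD above normal in the single-dose calcium agonist read, cut at about 30% in these data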; note: 0% is about no effect
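Tetracycline-induced HEK293 Trex cells with D2 receptor force-coupled to calcium signaling, plated overnight at 30 C and loaded with no-wash calcium dye. Calcium flux read kinetically for 180 s after compound addition; responses flag agonists.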
Numbers without * were called inactive; u = inconclusive; x = no result shown; ! = a repeat was not active. In the library only some 2.1% were active in any assay of this set; here they are far more common.

SMILES	D2 antagonist	LDHA block	D2 PAM-1	D2 PAM-2	D2 ag-1	D2 ag-2
COc1ccc(-n2c(CN3CCN(Cc4ccccc4)CC3)nc3ccc([N+](=O)[O-])cc3c2=O)c(OC)c1	0.0	0.6	-5.5	-19.4	0.4	-0.2
CCCCCCCCSCCC(=O)O	x	-8.1	x	x	x	x
COc1cc(Cl)c(CC(=O)c2c[nH]c3ccccc23)cc1OC	32.5*	-9.3	-3.2	-4.5	4.1	0.8
COc1cc(C(=O)OC(C)CN2CCOCC2)cc(OC)c1OC (stereo not given)	40.0*!	-1.0	1.5	-13.1	-0.5	-1.5
COc1cccc(-n2c([S-])c(C(=O)Nc3ccc(C(F)(F)F)cc3)[n+]3ccccc23)c1	35.1*	x	-23.5	x	x	-0.6
CC(=O)Nc1sc2c(c1-c1ccc(C(=O)O)cc1)CCNC2	x	5.9	x	x	x	x
S=C(NCCSc1ccc(Cl)cc1)NC1CC1	x	10.7	x	x	x	x
CC(CCN1CCN(c2ccc(F)cc2)CC1)c1ccccc1 (stereo not given)	87.7*	-1.3	-21.3	-32.6	-4.9	1.5
Cc1ccc(C)c(NC(=O)c2cc(C)nc3ccccc23)c1	-2.4	-1.3	1.5	12.5	-0.5	-2.0
Cc1nn(-c2ccccn2)c2c1C(=O)C(Br)CC2 (stereo not given)	-2.3	28.6	-0.3	53.6*	u	0.9
COc1cccc(N2CCN(c3ncnc4c3cnn4-c3ccc(C)cc3C)CC2)c1	22.8	2.7	-7.8	25.3	86.7*	-0.2
Cc1nn(-c2ccccc2)c(C)c1/C=N/NC(=O)CSc1nnc(-c2ccccc2)n1-c1ccc(Cl)cc1	-8.6	-2.8	35.0*	-3.4	-4.3	-1.6
O=C(NCC1CCCO1)c1ccc(NC(=O)c2cccc(Br)c2)cc1 (stereo not given)	x	-2.2	x	93.5*	6.5	x
c1ccc(-n2ncc3c(NC4CCCCCC4)ncnc32)cc1	46.0*	-2.1	-2.1	-3.1	-2.9	-0.3
CCN1CCN(C(=O)c2ccc3c(c2)c(C)c(C)n3Cc2ccccc2)CC1	37.5*	-7.3	-32.1	-16.2	-1.3	0.0
COc1cccc(-n2c([S-])c(C(=O)Nc3ccc(S(=O)(=O)N4CCOCC4)cc3)[n+]3cc(C(N)=O)ccc23)c1	8.2	2.7	-8.1	3.2	-1.8	1.1
CCCN(C)Cc1ccc2c(c1)OCO2	x	2.9	x	x	x	x
Cc1ccc(CNC(=O)Cn2cnc3cc([N+](=O)[O-])ccc3c2=O)cc1	-0.8	0.9	-22.3	53.9*	1.0	0.9
CCOC(=O)C1=C(COC(=O)C(CC)c2ccccc2)NC(=O)NC1C (stereo not given)	8.0	-1.4	30.1*	-1.7	0.1	0.0
Cc1cc(Br)ccc1OCCCCN1CCC(C)CC1	35.1*	-5.1	-12.6	-36.9	-3.1	0.6
Cc1ccc(NC(=O)c2cc(C3CC3)nc3ccccc23)c(C)c1	x	0.0	x	x	x	x
O=[N+]([O-])c1cc([N+](=O)[O-])c(Oc2cccnc2Br)cc1NN1CCCCC1	34.8*	-1.7	-3.5	3.6	0.8	-0.4
Cc1c(C)c2c(OCC(=O)NCc3ccco3)cc3c(c2oc1=O)CCC(C)(C)O3	30.0*	1.6	2.6	-20.5	-2.7	0.6
Cc1ccc2nc(CN3CCN(S(=O)(=O)c4cccc(C(F)(F)F)c4)CC3)cn2c1	x	11.4	x	x	x	x
CN1CCN(Cc2nc3c(c(=O)n(C)c(=O)n3C)n2Cc2ccccc2F)CC1	x	-2.0	x	x	x	x
CCCCNc1nc(-c2cccc(OC)c2O)nc2ccccc12	x	11.0	x	x	x	x
CC1(C)CC(=O)C(Sc2ccccc2[N+](=O)[O-])=C(O)C1	-9.3	-78.2*	-4.8	4.2	-3.4	1.9
c1ccc(-c2noc(CSc3nc4ccccc4o3)n2)cc1	-3.3	-1.7	-4.8	-7.4	0.6	-0.7
Cc1ccc(-c2cc(C(=O)NCCCc3[nH]nc(N)c3C#N)c3ccccc3n2)o1	x	4.9	x	x	x	x
